Data: PubChem BioAssay (Tox21)
Results filed as inconclusive are left out. The source made the active and inactive calls. Unless noted, calls follow the shape of the dose curve; as a rule, active = well fitted curve in the direction sought with a large enough effect in the repeat runs; inconclusive = weak or mixed curves; inactive = no such curve, though single readings can be large; an effect the other way counts as inactive or inconclusive.

What was measured:
[1] = qHTS assay to identify small molecule antagonists of the glucocorticoid receptor (GR) signaling pathway - cell viability counter screen (AID 720693); also: nearly all actives have a fitted effect of over 55% in size
[2] = qHTS assay for identifying genotoxic compounds that show differential cytotoxicity against isogenic chicken DT40 cell lines with known DNA damage response pathways - wild type cell line (AID 743012); also: nearly all actives have a fitted effect of over 60% in size
Procedure, shortened: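 Luminescent ATP viability signal (CellTiter-Glo, 30 min RT) recorded after wild type DT40 cells were incubated with compounds for 40 h at 37 C/5% CO2.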

[3] = qHTS assay for identifying genotoxic compounds that show differential cytotoxicity against isogenic chicken DT40 cell lines with known DNA damage response pathways - Rev3 mutant cell line (AID 743014); also: nearly all actives have a fitted effect of over 55% in size
[4] = qHTS assay for identifying genotoxic compounds that show differential cytotoxicity against isogenic chicken DT40 cell lines with known DNA damage response pathways - Rad54/Ku70 mutant cell line (AID 743015); also: nearly all actives have a fitted effect of over 60% in size
[5] = qHTS assay to identify small molecule antagonists of the androgen receptor (AR) signaling pathway - cell viability counter screen (AID 743033; also: nearly all actives have a fitted effect of over 45% in size)
[6] = qHTS assay to identify small molecule antagonists of the androgen receptor (AR) signaling pathway using the MDA cell line - cell viability counter screen (AID 743041; also: nearly all actives have a fitted effect of over 45% in size)
Procedure, shortened: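 Using the breast carcinoma line MDA-kb2 AR-luc, test chemicals were co-incubated with R1881 for 16 h; CellTiter-Fluor reagent, added at 15.5 h, provided a fluorescence measure of live cells.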

[7] = qHTS assay to identify small molecule antagonists of the thyroid receptor (TR) signaling pathway - cell viability counter screen (AID 743064); also: nearly all actives have a fitted effect of over 50% in size
Procedure, shortened: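 Same-well viability check: GH3.TRE-Luc cells stimulated with 1 nM T3 alongside test compound for 23.5 h, followed by CellTiter-Fluor fluorescence.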

[8] = qHTS assay to identify small molecule antagonists of the thyroid receptor (TR) signaling pathway (AID 743065); also: series mostly up to about 70 µM; nearly all actives have a fitted effect of over 55% in size
Procedure, shortened: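 Antagonism measured as loss of luciferase signal in GH3 cells stably carrying a TRE-luciferase reporter, co-treated with compound and T3 (1 nM final) for 23.5 h at 37 C. Viability was read in the same well by CellTiter-Fluor.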

[9] = test system: thyroid hormone receptor (rat, GH3 cells); experiment: qHTS assay to identify small molecule agonists of the thyroid receptor (TR) signaling pathway (AID 743066; calls by dose curve)
[10] = molecular target: Estrogen receptor (Homo sapiens) (UniProt P03372); experiment: qHTS assay to identify small molecule antagonists of the estrogen receptor alpha (ER-alpha) signaling pathway (AID 743069; active = well fitted curve in the direction sought with a large enough effect in the signal ratio in the repeat runs, not every such curve was filed as active; the % refers to the signal ratio)
Procedure, shortened: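 Fluorescence intensity from a beta-lactamase FRET substrate served as the read-out. Cells: HEK293 with stably integrated ER-alpha-UAS-bla reporter. Agonist 17beta-estradiol was co-added with compounds; incubation 18 hr at 37C, substrate 2 hr at room temperature.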

[11] = qHTS assay to identify small molecule antagonists of the estrogen receptor alpha (ER-alpha) signaling pathway - cell viability counter screen (AID 743074; calls by dose curve; also: nearly all actives have a fitted effect of over 45% in size)
[12] = molecular target: Estrogen receptor (Homo sapiens) (UniProt P03372); experiment: qHTS assay to identify small molecule agonists of the estrogen receptor alpha (ER-alpha) signaling pathway (AID 743075; calls by dose curve)
[13] = molecular target: Estrogen receptor (Homo sapiens) (UniProt P03372); experiment: qHTS assay to identify small molecule agonists of the estrogen receptor alpha (ER-alpha) signaling pathway using the BG1 cell line (AID 743079); also: nearly all actives have a fitted effect of over 20% in size
[14] = qHTS assay to identify small molecule antagonists of the estrogen receptor alpha (ER-alpha) signaling pathway using the BG1 cell line (AID 743080; calls by dose curve;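 also: BG1 cells stimulated with 17beta-estradiol alongside compound; series mostly up to about 70 µM; nearly all actives have a fitted effect of over 25% in size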)
Procedure, shortened: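 Endogenous full-length ER-alpha in BG1-Luc-4E2 cells drives a stably integrated 4×ERE luciferase gene; compounds were tested against 17beta-estradiol over 21.5 h, with luminescence and multiplexed viability fluorescence recorded.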

[15] = qHTS assay to identify small molecule antagonists of the estrogen receptor alpha (ER-alpha) signaling pathway using the BG1 cell line - cell viability counter screen (AID 743081);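 also: compound given together with 17beta-estradiol as the ER stimulus; series mostly up to about 70 µM; nearly all actives have a fitted effect of over 45% in size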
Aromatase (Homo sapiens) = Aromatase (Homo sapiens) (UniProt P11511); experiment: qHTS assay to identify aromatase inhibitors (AID 743083); also: series mostly up to about 70 µM; nearly all actives have a fitted effect of over 55% in size
[16] = molecular target: Androgen receptor (Homo sapiens) (UniProt P10275); experiment: qHTS assay to identify small molecule agonists of the androgen receptor (AR) signaling pathway (AID 743036; active = well fitted activation curve with a large enough effect in the signal ratio in the repeat runs, with a control signal flat, not every such curve was filed as active; the % refers to the signal ratio)
Procedure, shortened: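 Agonist activity was scored by beta-lactamase reporter fluorescence in stably transfected HEK293 cells exposed to compounds for 16 h at 37C and 5% CO2. Substrate loading took 2 h at room temperature.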

[17] = molecular target: Androgen receptor (Homo sapiens) (UniProt P10275); experiment: qHTS assay to identify small molecule agonists of the androgen receptor (AR) signaling pathway using the MDA cell line (AID 743040; also: nearly all actives have a fitted effect of over 20% in size)
Procedure, shortened: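 Stable MMTV-luciferase reporter in MDA-kb2 cells; note the promoter carries GR as well as AR response elements. 16 h compound treatment, 37C, 0% CO2; ONE-Glo luminescence endpoint.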
% is scaled to controls: 0 for no effect and ±100 for the full control effect.

Aromatase (Homo sapiens), sequence (P11511 whole entry, looked up): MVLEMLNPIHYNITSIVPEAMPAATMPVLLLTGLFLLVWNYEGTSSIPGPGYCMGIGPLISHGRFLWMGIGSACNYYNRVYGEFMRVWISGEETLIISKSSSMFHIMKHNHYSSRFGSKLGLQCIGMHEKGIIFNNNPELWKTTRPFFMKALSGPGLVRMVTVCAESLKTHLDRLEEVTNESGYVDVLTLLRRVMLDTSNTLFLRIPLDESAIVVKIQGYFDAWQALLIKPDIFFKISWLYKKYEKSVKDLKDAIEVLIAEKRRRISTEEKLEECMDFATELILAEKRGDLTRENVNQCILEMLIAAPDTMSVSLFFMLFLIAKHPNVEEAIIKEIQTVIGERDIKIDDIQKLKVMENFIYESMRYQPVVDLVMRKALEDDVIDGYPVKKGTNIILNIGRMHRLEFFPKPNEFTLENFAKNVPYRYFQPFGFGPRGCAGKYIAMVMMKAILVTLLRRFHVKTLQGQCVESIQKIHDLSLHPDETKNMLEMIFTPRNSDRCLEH
Estrogen receptor (Homo sapiens), sequence (P03372 whole entry, looked up): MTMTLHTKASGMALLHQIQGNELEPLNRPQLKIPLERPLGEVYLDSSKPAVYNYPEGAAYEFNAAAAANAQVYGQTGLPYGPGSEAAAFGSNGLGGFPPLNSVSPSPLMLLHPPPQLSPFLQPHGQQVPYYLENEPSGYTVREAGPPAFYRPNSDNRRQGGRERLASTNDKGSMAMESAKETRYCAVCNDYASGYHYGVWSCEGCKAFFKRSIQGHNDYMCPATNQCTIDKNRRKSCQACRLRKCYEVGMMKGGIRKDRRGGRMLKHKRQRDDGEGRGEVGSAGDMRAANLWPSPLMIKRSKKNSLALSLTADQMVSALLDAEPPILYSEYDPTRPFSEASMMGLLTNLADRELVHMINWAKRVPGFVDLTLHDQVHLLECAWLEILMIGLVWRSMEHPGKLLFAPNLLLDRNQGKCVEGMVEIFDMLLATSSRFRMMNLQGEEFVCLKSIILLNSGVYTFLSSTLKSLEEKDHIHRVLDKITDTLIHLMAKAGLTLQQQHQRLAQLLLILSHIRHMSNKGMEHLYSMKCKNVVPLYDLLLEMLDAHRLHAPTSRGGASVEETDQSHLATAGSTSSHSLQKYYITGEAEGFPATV
Androgen receptor (Homo sapiens), sequence (P10275 whole entry, looked up): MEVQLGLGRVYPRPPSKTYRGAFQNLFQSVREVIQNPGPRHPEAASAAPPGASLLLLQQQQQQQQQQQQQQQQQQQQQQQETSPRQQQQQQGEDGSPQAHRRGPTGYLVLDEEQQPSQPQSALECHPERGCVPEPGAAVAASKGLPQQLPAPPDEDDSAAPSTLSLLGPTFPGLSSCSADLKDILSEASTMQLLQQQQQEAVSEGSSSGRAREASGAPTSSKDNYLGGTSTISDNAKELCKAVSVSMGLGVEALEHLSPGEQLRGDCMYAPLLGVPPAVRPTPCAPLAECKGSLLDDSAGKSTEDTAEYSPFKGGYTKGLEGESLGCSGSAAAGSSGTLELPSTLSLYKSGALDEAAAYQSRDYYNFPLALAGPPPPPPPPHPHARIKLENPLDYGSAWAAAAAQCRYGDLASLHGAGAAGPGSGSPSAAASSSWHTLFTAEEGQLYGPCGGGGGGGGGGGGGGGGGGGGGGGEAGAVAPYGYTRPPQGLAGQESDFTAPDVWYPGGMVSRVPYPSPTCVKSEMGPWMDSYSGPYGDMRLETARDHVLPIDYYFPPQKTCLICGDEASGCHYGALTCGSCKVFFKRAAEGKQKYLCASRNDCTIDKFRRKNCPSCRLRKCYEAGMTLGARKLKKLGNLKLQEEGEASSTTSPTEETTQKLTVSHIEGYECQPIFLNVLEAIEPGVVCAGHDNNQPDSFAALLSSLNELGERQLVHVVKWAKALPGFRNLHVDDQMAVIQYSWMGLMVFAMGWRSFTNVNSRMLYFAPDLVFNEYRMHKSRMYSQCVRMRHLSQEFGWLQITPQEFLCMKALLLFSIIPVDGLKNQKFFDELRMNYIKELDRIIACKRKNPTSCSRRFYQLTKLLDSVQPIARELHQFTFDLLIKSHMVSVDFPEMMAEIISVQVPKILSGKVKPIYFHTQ

Cc1nc2n(c(=O)c1CCN1CCC(c3noc4cc(F)ccc34)CC1)CCC[C@H]2O
inactive: outcome [1] | Potency [2] | Potency [3] | Potency [4] | Potency [5] | Potency [6] | Potency [7] | Potency [8] | outcome [9] | outcome [10] | outcome [11] | outcome [12] | Potency [13] | Potency [14] | outcome [15] | Potency (Aromatase (Homo sapiens))

CC/C=C\CC1=C(C)CCC1=O
inactive: outcome [1] | Potency [2] | Potency [3] | Potency [4] | Potency [5] | outcome [16] | outcome [17] | Potency [6] | Potency [7] | Potency [8] | outcome [9] | outcome [11] | outcome [15] | Potency (Aromatase (Homo sapiens))

CCNC(=O)C1CC(C)CCC1C(C)C (stereo not drawn)
inactive: outcome [1] | Potency [2] | Potency [3] | Potency [4] | Potency [5] | Potency [6] | Potency [7] | Potency [8] | outcome [9] | outcome [10] | outcome [11] | outcome [12] | Potency [13] | Potency [14] | outcome [15] | Potency (Aromatase (Homo sapiens))

CCCC(=O)C(C)=O
inactive: outcome [1] | Potency [2] | Potency [3] | Potency [4] | Potency [5] | Potency [6] | Potency [7] | Potency [8] | outcome [9] | outcome [10] | outcome [11] | outcome [12] | Potency [13] | Potency [14] | outcome [15] | Potency (Aromatase (Homo sapiens))

C[C@@H](Oc1ccc(CNC(=O)c2cccnc2Oc2ccc3c(c2)OCO3)c(F)c1)C(=O)O
inactive: outcome [1] | Potency [2] | Potency [3] | Potency [4] | Potency [5] | Potency [6] | Potency [7] | Potency [8] | outcome [9] | outcome [10] | outcome [11] | outcome [12] | Potency [13] | Potency [14] | outcome [15] | Potency (Aromatase (Homo sapiens))

CCCCCCCC/C=C\CCCCCCCC(=O)OCCCC
inactive: outcome [1] | Potency [2] | Potency [3] | Potency [4] | Potency [5] | Potency [6] | Potency [7] | Potency [8] | outcome [9] | outcome [10] | outcome [11] | outcome [12] | Potency [13] | Potency [14] | outcome [15] | Potency (Aromatase (Homo sapiens))

O=C(O)Cc1cn(-c2ccccc2)nc1-c1ccc(Cl)cc1
inactive: outcome [1] | Potency [2] | Potency [3] | Potency [4] | Potency [5] | Potency [6] | Potency [7] | Potency [8] | outcome [9] | outcome [10] | outcome [11] | outcome [12] | Potency [13] | Potency [14] | outcome [15] | Potency (Aromatase (Homo sapiens))

C=C(C)C(=O)OCCOP(=O)(O)OCCOC(=O)C(=C)C
inactive: outcome [1] | Potency [2] | Potency [3] | Potency [4] | Potency [5] | Potency [6] | Potency [7] | Potency [8] | outcome [9] | outcome [10] | outcome [11] | outcome [12] | Potency [13] | Potency [14] | outcome [15] | Potency (Aromatase (Homo sapiens))

O=S(O)(O)=S
inactive: viability change, negative = cytotoxic [1] -8.56% [at 7.04 µM] | activity change, negative = cytotoxicity [2] -4.81% [at 8.52 µM] | activity, negative = cytotoxicity [3] 5.56% [at 8.53 µM] | activity change, negative = cytotoxicity [4] -5.32% [at 8.55 µM] | activity change, negative = cytotoxicity [5] 3.7% [at 7.04 µM] | viability change, negative = cytotoxic [6] -5.99% [at 8.47 µM] | activity change, negative = cytotoxic [7] 0% [at 8.44 µM] | activity, negative = inhibition [8] -1.88% [at 8.44 µM] | activation [9] -0.901% [at 8.08 µM] | activity, negative = inhibition [10] 6.18% [at 6.71 µM] | activity, negative = cytotoxicity [11] -12.1% [at 6.72 µM] | activation [12] -2.02% [at 6.71 µM] | activation [13] 6.37% [at 8.47 µM] | activity change, negative = inhibition [14] -6.18% [at 8.47 µM] | activity change, negative = cytotoxicity [15] -1.7% [at 8.47 µM] | activity, negative = inhibition (Aromatase (Homo sapiens)) 5.06% [at 8.47 µM]

COc1ccc(-c2cc(=O)c3c(O)cc(O[C@@H]4O[C@H](CO[C@@H]5O[C@@H](C)[C@H](O)[C@@H](O)[C@H]5O)[C@@H](O)[C@H](O)[C@H]4O)cc3o2)cc1O
inactive: outcome [1] | Potency [2] | Potency [3] | Potency [4] | Potency [5] | Potency [6] | Potency [7] | Potency [8] | outcome [9] | outcome [10] | outcome [11] | outcome [12] | Potency [13] | Potency [14] | outcome [15] | Potency (Aromatase (Homo sapiens))

CN1C(C)(C)CCCC1(C)C
inactive: outcome [1] | Potency [2] | Potency [3] | Potency [4] | Potency [5] | Potency [6] | Potency [7] | Potency [8] | outcome [9] | outcome [10] | outcome [11] | outcome [12] | Potency [13] | Potency [14] | outcome [15] | Potency (Aromatase (Homo sapiens))

O=C1O[C@@H]2[C@@H](O)[C@H](O)O[C@@H]2[C@H]1O
inactive: outcome [1] | Potency [2] | Potency [3] | Potency [4] | Potency [5] | Potency [6] | Potency [7] | Potency [8] | outcome [9] | outcome [10] | outcome [11] | outcome [12] | Potency [13] | Potency [14] | outcome [15] | Potency (Aromatase (Homo sapiens))

CC(C)N(c1ccccc1)C(C)C
inactive: outcome [1] | Potency [2] | Potency [3] | Potency [4] | Potency [5] | Potency [6] | Potency [7] | Potency [8] | outcome [9] | outcome [10] | outcome [11] | outcome [12] | Potency [13] | Potency [14] | outcome [15] | Potency (Aromatase (Homo sapiens))

O=C(CS(=O)Cc1ccco1)NC/C=C\COc1cc(CN2CCCCC2)ccn1 (stereo not drawn)
inactive: outcome [1] | Potency [2] | Potency [3] | Potency [4] | Potency [5] | Potency [6] | Potency [7] | Potency [8] | outcome [9] | outcome [10] | outcome [11] | outcome [12] | Potency [13] | Potency [14] | outcome [15] | Potency (Aromatase (Homo sapiens))

CN(C)CCOCCO
inactive: outcome [1] | Potency [2] | Potency [3] | Potency [4] | Potency [5] | Potency [6] | Potency [7] | Potency [8] | outcome [9] | outcome [10] | outcome [11] | outcome [12] | Potency [13] | Potency [14] | outcome [15] | Potency (Aromatase (Homo sapiens))
